Experimental data published in PubChem BioAssay.

Assay: MRP1 drug-resistance reversers in H69AR cells – cell-based, doxorubicin co-treatment, pilot screen (AID 601)
Settings: H69AR cells, CellTiter-Glo, 72 h; compound alone cytotoxicity; at 10 µM

Structure (SMILES) | viability
COC(=O)c1ccccc1NC(=O)CSc1nc2c(c(=O)n(C)c(=O)n2C)n1C | 97%
CCCCOc1cccc(NC(=O)CSc2nccn2C)c1 | 85.3%
Cc1ccc(Nc2cc(-n3nc(C)cc3C)ncn2)cc1 | 74.8%
COc1ccc(-n2c(SCC#N)nc3ccccc3c2=O)cc1 | 96.4%
COc1cc2c(C)nc(C)c(C#N)c2cc1OC | 86.6%
CC1=C(C(=O)OCc2ccccc2)C(c2ccc(C)o2)C2=C(CCCC2=O)N1 (stereo not given) | 103%
C=CCNC(=O)c1cc(-c2ccccc2O)on1 | 86.7%
Cc1cc(NC(=O)CSc2nc3ccsc3c(=O)n2NC(=O)c2ccccc2)no1 | 97.1%
O=C(NCc1ccco1)c1cnn2c(C(F)(F)F)cc(-c3ccco3)nc12 | 71.8%
Cc1ccc(-c2nnc3ccc(SCC(=O)NCc4ccco4)nn23)cc1 | 93.2%
CCCc1cc(C(N)=O)c(NC(=O)c2ccco2)s1 | 87.3%
COc1ccc(CCNC(=O)c2ccncc2)cc1OC | 97.5%
CCOC(=O)c1nnc(-c2ccccc2)o1 | 88.1%
Cc1ccc(S(=O)(=O)N2CCCC(C(=O)NC3=NCCS3)C2)cc1 (stereo not given) | 91.8%
O=C1CCCC2=C1C(c1ccsc1)CC(=O)N2c1ccccc1 (stereo not given) | 92.4%
Cc1csc2nc(CSc3nc4ccccc4o3)c(Br)n12 | 83%
CC(NC(=O)c1ccccc1NC(=O)c1ccco1)C(=O)O (stereo not given) | 86.7%
CCC(=O)Nc1cc2nn(-c3ccccc3)nc2cc1Cl | 68.2%
O=C(NC1CCCCC1)n1c(=O)oc2ccc(Cl)cc21 | 94.2%
COc1ccc(OC)c(-c2nnc(SCC(=O)NC3CCCCC3)o2)c1 | 98.5%
